Source: PubChem
Nrf2 inh: Nrf2 qHTS screen for inhibitors; A549 ARE-Fluc reporter, luciferase luminescence, 18-24 h; Potency, µM (titrated, usually from 46 µM), most hits filed as inhibitors; actives 2.1% (n = 360,000); note: nearly all actives have a fitted effect of over 60% in size
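Two sequential reads on A549 ARE_Fluc cells exposed to compound for 18-24 h: a CellTiter-Fluor fluorescence read for viability, then a luciferase luminescence read for Nrf2/ARE activity.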
A549 viability: Nrf2 qHTS screen for inhibitors: counterscreen for cytotoxicity | actives 0.16% (n = 390,000) | AID 504648, 2011 | Potency, µM (highest dose often 46 µM), hits mostly inhibitors | A549 ARE-Fluc cells, CellTiter-Fluor viability, 18-24 h
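A549 ARE-Fluc cells in 5% FBS OPTI-MEM, 5000 cells/well, rested 2 h then exposed to compounds in concentration-response for 18-24 h at 37 °C. Viability by CellTiter-Fluor fluorescence (Ex 405/Em 525) after 30 min; luciferase luminescence (BugLite, 15 min, RT) read afterwards.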
Nrf2 activator: qHTS of Nrf2 Activators. AREc32 ARE-luciferase reporter (MCF7-derived line), luminescence, 24 h. Potency, µM (titrated, usually from 46.1 µM), hits mostly activators. actives 0.31% (n = 410,000). AID 624171, 2012; note: nearly all actives have a fitted effect of over 65% in size
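Steps: seed AREc32_Fluc cells (1000/well, 5% FBS OPTI-MEM); incubate overnight at 37 deg C; add 23 nL compound; incubate 24 hr; add Steady-Glo; hold 30 min RT; read luminescence.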
miR-21 act: qHTS Assay for Modulators of miRNAs and/orActivators of miR-21; HeLa miR-21 FLuc reporter, luciferase, 48 h; Potency, µM (titrated, usually from 38.3 µM), actives largely listed as activators; 340,000 tested, under 10 active; AID 2288, 2010;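 note: miR-21 action dims this reporter so a rising signal means less miR-21 action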
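HeLa cells stably expressing CMV-driven firefly luciferase with a downstream miR-21 binding sequence, endogenously expressing miR-21, were treated with titrations (up to about 40uM final) for 48 hours at 37 degree Celsius. Luciferase luminescence was read after lysis.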
Glioma ERSR ind: qHTS for Inducers of the Endoplasmic Reticulum Stress Response (ERSR) in Human Glioma: qHTS | U87-MG GRP78 promoter luciferase reporter, 16 h | Potency, µM, most hits filed as activators | actives 0.02% (n = 420,000) | AID 602332, 2012; note: series mostly up to about 76 µM; nearly all actives have a fitted effect of over 35% in size
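ERSR induction read as luciferase luminescence (Bright-Glo, 10 min at room temperature) in stably transfected human U87-MG glioma cells exposed to compounds for 16 h, using GRP78 as sensor.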
TSG101-PTAP inh: qHTS Assay for Iinhibitors of HIV-1 Budding by Blocking the Interaction of PTAP/TSG101; Fluorescence polarization, FITC-PTAP peptide / Tsg101 binding; Potency, µM (doses to about 115 µM), hits mostly inhibitors; 340,000 tested, under 10 active; active = well fitted inhibition curve with a large enough effect in the main read-out, with a control signal flat, not every such curve was filed as active; inconclusive = small, poorly fitted or top-dose-only effect, or effect the other way, or a change in a side signal; inactive = no such curve, though single readings can be large or run the other way
Target sequence (Q99816 whole entry, looked up): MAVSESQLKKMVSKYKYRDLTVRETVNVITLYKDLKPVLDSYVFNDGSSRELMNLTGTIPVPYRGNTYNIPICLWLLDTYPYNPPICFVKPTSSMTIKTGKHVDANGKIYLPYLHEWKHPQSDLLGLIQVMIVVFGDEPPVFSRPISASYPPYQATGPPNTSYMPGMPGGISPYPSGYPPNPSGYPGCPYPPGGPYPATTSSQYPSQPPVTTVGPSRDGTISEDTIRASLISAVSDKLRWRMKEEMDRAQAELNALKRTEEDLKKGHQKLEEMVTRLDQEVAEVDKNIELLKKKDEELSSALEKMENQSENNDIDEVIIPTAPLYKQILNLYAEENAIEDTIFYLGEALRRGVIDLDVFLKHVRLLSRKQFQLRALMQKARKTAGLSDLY
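Fluorescence polarization binding of Tsg101 binding domain (10 uM final) to FITC-labeled PTAP peptide (50 nM final) in HEPES pH 7.5 buffer with NaCl, Tween 20, EDTA, TCEP. Compounds added before peptide; binding 20 min at RT.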
A number is an active result; n = inactive; u = inconclusive; x = no result shown. Only some compounds are listed: those with a hit (about 2.1% of all), similar ones and a draw of the others. Unless noted, calls come from the whole dose curve; as a rule, active = well fitted curve in the direction sought with a large enough effect; inconclusive = small, poorly fitted or top-dose-only effect, or another doubt; inactive = no such curve, though single readings can be large; an effect the other way counts as inactive or inconclusive.

SMILES | Nrf2 inh | A549 viability | Nrf2 activator | miR-21 act | Glioma ERSR ind | TSG101-PTAP inh
O=C(N/N=C/C(Br)=C\c1ccccc1)c1ccc2nc[nH]c2c1 | n | n | 22µM | n | n | n
Cc1cccc(CNCCn2cc(C(=O)Nc3ccccc3)nn2)c1 | x | x | x | x | n | x
CCCNC(=O)c1ccc2c(c1)C1C3CCC(C3)C1C(c1ccccc1)N2 (configuration not stated) | 20.6µM | u | n | n | n | n
COc1cc(/C=C2\SC(=Nc3ccccc3)N(Cc3ccco3)C2=O)ccc1OC(C)C(=O)O (configuration not stated) | n | u | n | n | u | n
Cc1ccc(C(=O)n2cnnc2N)cc1 | 8.2µM | n | n | n | n | n
Cc1sc2ncnc(N3CCC(C(=O)NCC(=O)Nc4ccc(F)c(F)c4)CC3)c2c1C | 18.4µM | u | n | n | n | n
Fc1cccc(CNc2ncnc3cc(Cl)ccc23)c1F | 18µM | n | n | n | n | n
COc1ccc2c(Cl)c(C(N)=O)sc2c1 | n | n | n | n | n | n
COc1ccc(N2C(=O)c3ccccc3NC2c2ccc(OC)c(COc3ccc(NC(C)=O)cc3)c2)cc1 (configuration not stated) | u | n | x | x | n | x
Cc1ccc(/C=C2\SC(=S)N(CCCC(=O)Nc3ccc(O)cc3)C2=O)cc1 | 16.4µM | n | n | u | n | n
COc1cc(C(=O)Nc2ccc(S(=O)(=O)Nc3cnc4ccccc4n3)cc2)cc(OC)c1OC | u | n | n | n | 31.6µM | n
CC(C)(C)NC(=O)c1ccc2c(c1)C1C3CCC(C3)C1C(c1ccccc1)N2 (configuration not stated) | n | n | n | n | n | n
COc1cc(/C=C2\CC(C(C)(C)C)C/C(=C\c3cc(OC)c(OC)c(OC)c3)C2=O)cc(OC)c1OC (configuration not stated) | 5.8µM | 8.2µM | u | n | n | n
CC(CCc1ccc2c(c1)OCO2)NN (configuration not stated) | x | x | x | x | n | x
COc1cc(NC(=S)Nc2ccccn2)c(OC)cc1Cl | n | n | 4µM | n | n | n
O=C(/C=C\c1ccco1)Nc1nc(-c2ccc3ccccc3c2)cs1 | 14.6µM | n | n | n | n | n
C=C1C(=O)OC2C1CCC(C)=C1C(=O)C3OC3(C)C12 (configuration not stated) | 16.4µM | u | n | x | n | n
CC(C)(C)NC(=O)C(c1ccncc1)N(Cc1cccs1)C(=O)Cn1nnc(-c2ccc(F)cc2)n1 (configuration not stated) | 9.2µM | n | n | n | n | n
O=C(Cc1ccccc1)Nc1nnc(-c2cccc([N+](=O)[O-])c2)s1 | n | n | n | n | n | n
Cc1ccccc1-c1csc2ncnc(Sc3nnnn3C)c12 | n | n | x | x | x | x
O=S(=O)(c1cccc(F)c1)N1CCN(c2nc(-c3cccs3)nc3ccccc23)CC1 | n | n | x | x | n | x
Cc1cccc(N2CCN(C(=O)CS(=O)(=O)Cc3nc(-c4ccccc4C)oc3C)CC2C)c1 (configuration not stated) | 23µM | n | n | n | n | x
Cc1oc(-c2ccccc2)cc1C(=O)Nc1cccc(/C=C/C(=O)O)c1 | 23µM | n | n | n | n | n
COc1ccc2c(Cl)c(C(=O)NN)sc2c1 | 15µM | n | n | n | n | n
CCCN1C(=O)/C(=C/c2c(N3CCNC(=O)C3CC(=O)OCC)nc3c(C)cccn3c2=O)SC1=S (configuration not stated) | 20.6µM | u | n | n | n | u
SMILES | Nrf2 inh | A549 viability | Nrf2 activator | miR-21 act | Glioma ERSR ind | TSG101-PTAP inh
Cc1sc2ncnc(N3CCC(C(=O)Nc4ccc(Cl)cc4Cl)CC3)c2c1C | u | n | n | x | n | n
Cn1nnnc1Sc1ncnc2scc(-c3ccccc3)c12 | u | n | u | n | n | n
Cn1nnnc1Sc1ncnc2scc(-c3cccc(C#N)c3)c12 | 16µM | u | x | x | x | x
CCCN1CCN(C(=O)Cn2nc(C)n3c(cc4sccc43)c2=O)CC1 | n | n | n | n | n | n
Cc1ncc2c(c1CNC(=O)c1ccc3c(c1)OCO3)CCN(C(=O)c1cnsn1)C2 | x | x | x | x | n | x
COc1cc(CN2CCCC(c3nc(-c4ccncc4)ncc3-c3ccccc3)C2)ccc1O (configuration not stated) | x | x | x | x | n | x
O=c1[nH]c(=O)n(-c2ccc(F)cc2)c2c1C(C(F)(F)F)(C(F)(F)F)N=C(c1ccc(F)cc1)N2 | 16.4µM | u | n | n | n | n
O=C1CC(N2CCN(C3CC(=O)N(CCc4ccccc4)C3=O)CC2)C(=O)N1CCc1ccccc1 (configuration not stated) | n | n | n | n | n | n
COc1ccc(CN(Cc2ccccc2)C(=O)c2ccccc2O)cc1 | u | n | x | x | x | x
O=C(Nc1ccccn1)c1ccc(Br)s1 | u | n | 16µM | n | n | n
Cc1nc(NC(=O)c2cccs2)ccc1Br | u | n | 16µM | n | n | n
NC(=O)c1cc([N+](=O)[O-])ccc1NCc1ccc(N)cc1 | 9.2µM | u | n | x | n | x
CCOC(=O)c1nnn(CC(=O)N2N=C(c3ccccc3)CC2c2ccccc2)c1C(=O)OCC (configuration not stated) | n | n | n | n | n | n
Cc1ccc(C(=O)OCc2c(C)noc2C)cc1NC(=O)c1ccco1 | n | n | 4µM | n | n | n
Cc1ccc(CN2[C@H](C)[C@H](c3ccccc3)OCCS2(=O)=O)cc1 | x | x | x | x | n | x
COc1cc(=O)n2c(c1C(=O)NC(C)c1ccco1)CCN(C(=O)c1[nH]c(C)cc1C)CC2 (configuration not stated) | x | x | x | x | n | x
Cc1cccc(Nc2ccc(S(=O)(=O)N3CCOCC3)cc2[N+](=O)[O-])c1 | n | n | n | x | n | n
O=C(c1cc(-c2ccco2)on1)N1CCCc2ccccc21 | u | n | 11µM | n | n | n
O=c1[nH]c(=O)n(-c2ccccc2)c2c1C(C(F)(F)F)(C(F)(F)F)N=C(CCC1CCCCC1)N2 | 18.4µM | u | n | n | n | n
Cc1ccc(C)c2c(C)ccnc12 | x | x | x | x | n | x
Cc1cc[n+](CC#N)cc1 | x | x | x | x | n | x
Cc1ccc(C)c(CN2CCC3(CCC(CNC(=O)c4ccnn4C)O3)CC2)c1 (configuration not stated) | x | x | x | x | n | x
COc1ccccc1OCC(=O)NNC(=O)C1CCN(c2ncnc3sc(C)c(C)c23)CC1 | 23.1µM | n | n | x | n | n
CCC1C/C(=C\c2cc(OC)c(OC)cc2OC)C(=O)/C(=C/c2cc(OC)c(OC)cc2OC)C1 (configuration not stated) | 18µM | u | n | u | n | n
O=C(CSc1nnc2scc(-c3ccccc3)n12)Nc1nsc(-c2ccc(Cl)cc2)n1 | u | n | n | x | n | n
